Assay outcomes deposited in PubChem BioAssay by National Center for Advancing Translational Sciences (NCATS).
An excerpt weighted towards active compounds, which were near 2.4% of everything screened.
WRN inhibitor: WRN helicase (human) inhibition | WRN helicase unwinding, fluorescent forked duplex, kinetic | Potency, µM (series often up to 114 µM), usual class: inhibitors | hit rate 0.46% among 360,000 | AID 651768; also: nearly all actives have a fitted effect of over 55% in size
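WRN at 20 nM final was preincubated with compound for 15 min at room temperature; reaction started with 100 nM forked duplex oligonucleotide carrying fluorophore and quencher plus 2 mM ATP (final). Unwinding followed kinetically by red fluorescence (ex 525/em 598 nm).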
Pol eta inh: inhibitors of human DNA polymerase eta. recombinant Pol eta, fluorescent DNA replication assay. Potency, µM (doses to about 114 µM), hits mostly inhibitors. hit rate 1.2% among 390,000
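Fluorescent replication assay: 50 nM final substrate added after a 15 min room-temperature compound preincubation with 10 nM enzyme. Signal taken at 0 min and again at 10 min.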
Pol iota inh: inhibitors of human DNA polymerase iota | Pol iota fluorescent replication assay, 10 min | Potency, µM (titrated, usually from 115 µM), actives largely listed as inhibitors | hit rate 1% among 390,000
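Pol iota at 10 nM preincubated 15 min with compounds at room temperature; reaction started with fluorescent substrate, 50 nM final. Fluorescence read kinetically at 0 and 10 min; buffer-only wells as negative control.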
POLK inh: blocks human DNA polymerase kappa activity; Q9UBT6; purified Pol kappa, fluorescent DNA synthesis assay, 10 min; Potency, µM (highest dose often 107 µM), most hits filed as inhibitors; hit rate 0.53% among 400,000
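Readout: fluorescence, taken kinetically at 0 and 10 min. Conditions: 10 nM Pol kappa, 15 min RT compound preincubation, 50 nM substrate final. Controls: enzyme-free buffer wells.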
Pol beta inh: DNA polymerase beta (human) inhibition. P06746. Pol beta primer extension/strand displacement, fluorescence kinetic. Potency, µM (titrated, usually from 114 µM), usual class: inhibitors. hit rate 1.3% among 340,000
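Pol beta (10 nM) and compounds were preincubated 15 min at room temperature, then 50 nM substrate (final) started primer extension/strand displacement. Reads were taken at 0 and 10 min; concentration-response data were fitted to a four-parameter Hill equation.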
FEN1 inh: human FEN1 inhibition | P39748 | hit rate 0.35% among 390,000 | Potency, µM (highest dose often 114 µM), usual class: inhibitors | Recombinant FEN1 flap cleavage, fluorescence, 15 min | AID 588795; also: nearly all actives have a fitted effect of over 65% in size
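With each library titrated from low to high concentration, compounds met 10 nM FEN1 for 15 min at room temperature before 50 nM substrate was added; readings at 0 and 15 min fed four-parameter Hill curve fits.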
Hits are given with their value; [ ] = remark or other dose. Calls follow the shape of the dose curve; as a rule, active = well fitted curve in the direction sought with a large enough effect; inconclusive = small, poorly fitted or top-dose-only effect, or another doubt; inactive = no such curve, though single readings can be large; an effect the other way counts as inactive or inconclusive.

For O=C1C=C(O)c2cccc(O)c2C1=O the results were WRN inhibitor inactive, Pol eta inh 35µM, Pol iota inh inconclusive, POLK inh inconclusive, Pol beta inh 20µM and FEN1 inh inconclusive.
O=C(COc1ccccc1)Nc1ccc(C(=O)OCc2cc(=O)n3nc(C4CC4)sc3n2)cc1 was read as Pol eta inh inactive, Pol iota inh inactive, POLK inh inactive, Pol beta inh inactive and FEN1 inh inactive.
CCc1ccc(OCC(=O)NNC(=O)c2cc3ccccc3o2)cc1 was read as WRN inhibitor inconclusive, Pol eta inh inactive, Pol iota inh inactive, POLK inh inactive, Pol beta inh 25µM and FEN1 inh inactive.
COc1ccc(Cn2c3nc4ccccc4nc3c3c(=O)n(Cc4ccco4)cnc32)cc1 was read as Pol beta inh 35µM.
For Cc1cc(NC(=O)c2cccs2)cc(-c2nc3cc(Cl)ccc3o2)c1O the results were Pol eta inh inactive, Pol iota inh inactive, POLK inh inactive, Pol beta inh inactive and FEN1 inh inactive.
`COc1ccc(C(CCN2CCCCC2)c2c(OC)cc(OC)c3c(-c4ccccc4)cc(=O)oc23)cc1` (stereo not given) gave WRN inhibitor inactive, Pol eta inh inactive, Pol iota inh inactive, POLK inh inactive, Pol beta inh inactive and FEN1 inh inactive.
COc1ccc(Cc2nc3ccc(S(=O)(=O)N4CCOCC4)cc3[nH]2)cc1OC was read as WRN inhibitor inactive, Pol eta inh inactive, Pol iota inh inactive, POLK inh inactive, Pol beta inh inactive and FEN1 inh inactive.
Nc1ccc2ccc(O)cc2c1 was read as WRN inhibitor inconclusive, Pol eta inh 50µM, Pol iota inh inconclusive, POLK inh inconclusive and FEN1 inh inconclusive.
For CCOC(=O)C1=C(O)/C(=C/c2ccc(-c3ccccc3C(=O)O)o2)SC1=Nc1ccc(C)cc1 the results were WRN inhibitor inconclusive, Pol eta inh 22.4µM, Pol iota inh inconclusive, POLK inh 39.8µM, Pol beta inh inactive and FEN1 inh 39.8µM.
`O=C(Nc1nccs1)[C@@H]1CC=C[C@@H]2CCN(C3CCCCC3)C(=O)[C@@H]21` gave Pol iota inh inactive, POLK inh inactive and FEN1 inh inactive.
`O=C(N/N=C/C=C/c1ccccc1[N+](=O)[O-])c1cccs1` gave WRN inhibitor inactive, Pol eta inh inactive, Pol iota inh inactive, POLK inh inactive, Pol beta inh inactive and FEN1 inh inactive.
Screening COC(=O)/C=C1\SC(=Nc2ccc(OC)cc2)NC1=O returned WRN inhibitor inactive, Pol eta inh inactive, Pol iota inh inactive, POLK inh inactive, Pol beta inh inactive and FEN1 inh inactive.
Cc1ccc(/C=N/Nc2cccc(C(=O)O)c2)s1 was read as WRN inhibitor inconclusive, Pol eta inh inconclusive, Pol iota inh inactive, POLK inh inactive, Pol beta inh inconclusive and FEN1 inh inactive.
For CC(=O)Oc1cc2cccc(OC(C)=O)c(=O)c2c(OC(C)=O)c1OC(C)=O the results were WRN inhibitor 8.91µM, Pol eta inh 10µM, Pol iota inh 1µM, POLK inh 1µM, Pol beta inh 0.178µM and FEN1 inh 1.12µM.
`Cc1cccc(OC(=O)CSc2nnc(CNC(=O)c3ccccc3)o2)c1C` gave Pol eta inh inactive, Pol iota inh inactive, POLK inh inactive, Pol beta inh inactive and FEN1 inh inactive.
`Cc1ccc(C(=O)NCCC(C)C)cc1NC(=O)c1nsc2ccccc12` gave Pol eta inh inactive, Pol iota inh inconclusive, POLK inh inactive, Pol beta inh inactive and FEN1 inh inactive.
Screening CCCC[C@]12Cc3ccccc3C(O1)c1c(cc(-c3ccccc3)oc1=O)O2 returned Pol beta inh 3.5µM.
`N#C/C(=C\c1ccc(-c2ccc([N+](=O)[O-])cc2)o1)C(=O)Nc1nc(-c2cccs2)cs1` gave WRN inhibitor inactive, Pol eta inh 32µM, Pol iota inh 14µM, POLK inh inconclusive, Pol beta inh inconclusive and FEN1 inh inactive.
`Cc1c(N2C(=O)/C(=C3/C(=O)N(C)c4ccccc43)SC2=S)c(=O)n(-c2ccccc2)n1C` gave WRN inhibitor inactive, Pol eta inh inactive, Pol iota inh inactive, POLK inh inactive, Pol beta inh inactive and FEN1 inh inactive.
CCCN(CCC)C(=O)c1nn(C)c2c1CSc1ccc(C)cc1-2 was read as Pol eta inh inactive, Pol iota inh inactive, POLK inh inactive, Pol beta inh inactive and FEN1 inh inactive.
Cc1nnc(SCc2ccc(CSc3nnc(C)c(=O)[nH]3)cc2)[nH]c1=O was read as WRN inhibitor inactive[11.6 µM], Pol eta inh 79.4µM, Pol iota inh inconclusive, POLK inh inactive, Pol beta inh inconclusive and FEN1 inh inactive.
For C#CCOCCOCCOCCNc1nc(N2CCN(C(=O)C(Cc3ccc(O)cc3)n3cc(C(N)CC(C)C)nn3)CC2)nc(N2CCN(C(=O)C(Cc3cc4ccccc4[nH]3)n3cc(C(N)C(C)CC)nn3)CC2)n1 (stereo not given) the results were Pol beta inh 50µM.
C1=CN2CC=Cc3cc(/C=C/c4ccnc5ccccc45)cc(c32)C1 was read as Pol iota inh 79.4µM, POLK inh inconclusive and FEN1 inh inconclusive.
Screening CCOC(=O)c1c(-c2ccco2)csc1NC(=O)CSc1nnc(N)s1 returned WRN inhibitor inactive, Pol eta inh inconclusive, Pol iota inh 35µM, POLK inh inconclusive, Pol beta inh 28µM and FEN1 inh inactive.
Screening C/C1=C/CC(C)(C)/C=C/C/C(C)=C/CC1 returned POLK inh inactive.
For O=S(=O)(NCC(c1cccs1)S(=O)(=O)c1ccccc1)c1ccccc1 (stereo not given) the results were Pol eta inh inactive, Pol iota inh inconclusive, POLK inh inactive, Pol beta inh inactive and FEN1 inh inactive.
`Brc1cccc[n+]1CCCCCC[n+]1ccccc1Br` gave Pol iota inh inactive, POLK inh inactive and FEN1 inh 79µM.
Screening CCc1ccc(-n2c(=O)c3sc4ccccc4c3n(CC(=O)N3CCCC3)c2=O)cc1 returned Pol eta inh inactive, Pol iota inh inactive, POLK inh inactive, Pol beta inh inactive and FEN1 inh inactive.
For COc1cc2c(NC3CCN(C)CC3)nc(N3CCCN(C)CC3)nc2cc1OCC1CCNCC1 the results were Pol iota inh inconclusive, POLK inh inactive and FEN1 inh 10µM.
